The values below come from PubChem BioAssay (Tox21).

Each structure is given as a SMILES string. Several values for one entry are separate records, joined by “and”; a condition that tells them apart may be missing. Identical values can stand only once. Records with an inconclusive call do not appear. Entries that show only a call come without a potency. Where a structure was tested more than once in an assay, its records may differ in their call. Activity calls are given as the source filed them. The call rests on the fitted dose curve.
Potency means the concentration at half of the fitted maximal effect.

Retinoic acid receptor RXR-alpha (Homo sapiens), sequence (P19793 whole entry, looked up): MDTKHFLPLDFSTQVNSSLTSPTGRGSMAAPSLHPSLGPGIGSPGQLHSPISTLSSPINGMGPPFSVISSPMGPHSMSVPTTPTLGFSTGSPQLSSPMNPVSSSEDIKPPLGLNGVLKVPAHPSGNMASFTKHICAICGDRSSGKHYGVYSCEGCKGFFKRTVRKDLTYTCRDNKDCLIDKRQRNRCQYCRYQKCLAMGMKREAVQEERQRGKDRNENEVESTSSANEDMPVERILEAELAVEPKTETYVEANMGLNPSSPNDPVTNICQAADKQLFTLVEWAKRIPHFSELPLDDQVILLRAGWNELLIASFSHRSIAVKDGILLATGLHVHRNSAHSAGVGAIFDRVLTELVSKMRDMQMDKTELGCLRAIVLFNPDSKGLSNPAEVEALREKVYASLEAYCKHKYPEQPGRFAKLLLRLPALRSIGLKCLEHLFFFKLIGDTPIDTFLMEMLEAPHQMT

This assay has as its target Retinoic acid receptor RXR-alpha (Homo sapiens) (UniProt P19793). Kind of assay: qHTS assay to identify small molecule agonists of the RXR signaling pathway (AID 1159527). Further: nearly all actives have a fitted effect of over 35% in size. The conditions noted are these: HEK293T RXRa-UAS-bla, beta-lactamase ratio, 16 h; series mostly up to 76.8 µM; activation: at the top concentration. From the text: U.S. Tox21 Program National Center for Advancing Translational Sciences [NCATS] NIH Chemical Genomics Center [NCGC] U.S. Environmental Protection Agency [EPA] National Institutes of Environmental Health Sciences [NIEHS] National Toxicology Program [NTP] U.S. Food and Drug Administration [FDA] Tox21 Assay Overview: The Retinoid X receptor (RXR), a nuclear hormone receptor expressed in liver, spleen, placenta, epidermis, central nervous system. These receptors are able to form homo and heterodimers with other nuclear receptors and due to this heterodimerizing ability, RXR functions as master regulators producing diverse physiological effects. Three subtypes of RXR exist; alpha, beta and gamma. Retinoid X receptor alpha (RXR-alpha) has potential roles in metabolic signaling pathways, skin alopecia, dermal cysts, cardiac development, insulin sensitization etc. Therefore screening environmental chemicals on RXR-alpha signaling can be used for the studies focused on such therapeutic applications. For quantification of RXR-alpha ligands signaling, GeneBLAzer RXR alpha-UAS-bla HEK 293T (Life Technologies, Carlsbad, CA) cells containing a beta-lactamase reporter-gene under control of Retinoid X receptor-alpha response element were used to screen Tox21 10K library.
Tox21 Assay Protocol Summary: RXR-alpha HEK 293T cells were dispensed at 2,000 cells/6 uL of assay medium containing 2% charcoal-stripped FBS using a Multidrop Combi (ThermoFisher Scientific, Waltham, MA) dispenser. The assay was performed in black wall/clear-bottom 1536-well plates (Greiner Bio-One North America Inc. Monroe, NC). 9-cis retinoic acid was used as a positive control in the agonist mode screen. After the assay plates were incubated at 37 C and 5% CO2 for 5 hr, 23 nL of compounds dissolved in DMSO, positive controls or DMSO only were transferred to the assay plate by a Pintool station (Kalypsys, San Diego, CA). The assay plates were incubated at 37 C and 5% CO2 for 16 hr. One uL of LiveBLAzer B/G FRET substrate (Life Technologies) was added using a Flying Reagent Dispenser (Aurora Discovery, San Diego, CA) and the plates were incubated at room temperature for 2 hr. Fluorescence intensity (405 nm excitation, 460/530 nm emission) was measured using an Envision plate reader (PerkinElmer, Shelton, CT).
(In general: Quantitative high-throughput screening tests each substance at several concentrations.)
With `OC[C@H]1O[C@H](O[C@]2(CCl)O[C@H](CCl)[C@@H](O)[C@@H]2O)[C@H](O)[C@@H](O)[C@H]1Cl`, the Potency entry was “inactive”.

For the compound `O=S1(=O)OC(c2ccc(O)cc2)(c2ccc(O)cc2)c2ccccc21`, the Potency entry is “inactive”.

With `CCCCC(CC)C(=O)O` (stereo not given), the Potency entry was “inactive”.

For the compound `Nc1c2c(nc3ccccc13)CCCC2`, the Potency entry was “inactive”.

In the case of `CCc1nc(N)nc(N)c1-c1ccc(Cl)cc1`, the Potency result was “inactive”.

As to `Cc1ncc([N+](=O)[O-])n1C`, the Potency entry was “inactive”.

On to `CCCCCCCC(=O)OCC(COC(=O)CCCCCCC)OC(=O)CCCCCCC`, for which the Potency entry is “inactive”.

Consider `Cc1c(C(=O)O)c(O)cc2c1C(=O)c1c(O)c([C@@H]3O[C@H](CO)[C@@H](O)[C@H](O)[C@H]3O)c(O)c(O)c1C2=O`, for which the “activation” value is 2.18% [at 35.3 µM] (inactive).

Consider `CN(C)CCOC(C)(c1ccccc1)c1ccccn1` (stereo not given), for which the “activation” value is -2.83% [at 35.3 µM] (inactive).

For `NC(CO)(CO)CO`, the Potency entry is “inactive”.

Turning to `CNNCc1ccc(C(=O)NC(C)C)cc1`, the Potency result is “inactive”.

As for `O=C(O)c1ccccc1`, the Potency entry was “inactive”.

Regarding `CC(O)(P(=O)(O)O)P(=O)(O)O`, the Potency entry was “inactive”.

With `Cc1cc(=O)oc2cc(O)ccc12`, the Potency is 43.6 µM (active).

Turning to `CCCC[P+](CCCC)(CCCC)CCCC`, the Potency entry was “inactive”.

As to `CN(C)C(=O)Nc1ccc(Cl)c(Cl)c1`, the Potency result is “inactive and 19.5 µM (active)”.

Regarding `CC(=O)Nc1c(I)c(NC(C)=O)c(I)c(C(=O)O)c1I`, the Potency result is “inactive”.

Take `CN(C)CCOC(c1ccccc1)c1ccccc1`: the Potency result was “inactive”.

`NC1CCCCC1`: the “activation” value is 8.38% (inactive).

`Nc1ccc(S(N)(=O)=O)cc1`: the Potency was 5.52 µM (active) and inactive.

Turning to `O=c1[nH]cc(F)c(=O)[nH]1`, the Potency is 28.2 µM (active).

In the case of `CN(N=O)C(=O)N[C@@H]1[C@@H](O)[C@H](O)[C@@H](CO)O[C@@H]1O`, the “activation” value is -0.566% [at 35.3 µM] (inactive).

Turning to `F[B-](F)(F)F`, the Potency entry is “inactive”.

As for `Cc1cc(C)nc(NS(=O)(=O)c2ccc(N)cc2)n1`, the Potency was 14 µM (active) and inactive.

Turning to `C/C=C/C=C/C(=O)O`, the Potency result is “inactive and 49 µM (active)”.

Take `O=C1NC(=O)C(c2ccccc2)(c2ccccc2)N1`: the Potency result is “inactive”.

Consider `Oc1ccccc1`, for which the Potency result is “inactive and 11 µM (active)”.

For `Cn1c(=O)c2c(ncn2C)n(C)c1=O`, the Potency entry is “inactive”.

Take `Nc1ccc(O)c([N+](=O)[O-])c1`: the Potency was 7.76 µM (active).

For `CC(=O)C(=O)O`, the Potency result is “inactive”.

For `COc1ccc(CN(CCN(C)C)c2ccccn2)cc1`, the Potency entry was “inactive”.

For the compound `CN1CCc2cccc3c2[C@H]1Cc1ccc(O)c(O)c1-3`, the “activation” value is 1.44% [at 35.3 µM] (inactive).

As to `CC(C)c1c(C(=O)Nc2ccccc2)c(-c2ccccc2)c(-c2ccc(F)cc2)n1CC[C@@H](O)C[C@@H](O)CC(=O)O`, the “activation” value was -17.6% [at 35.3 µM] (inactive).

Turning to `CCOc1ccc(NC(C)=O)cc1`, the Potency result is “inactive”.

As for `COc1cccc(O)c1O`, the “activation” value is -14.8% (inactive).

`CC(C)C(=O)Nc1ccc([N+](=O)[O-])c(C(F)(F)F)c1`: the “activation” value is 10.3% [at 35.3 µM] (inactive).

`C[C@](N)(Cc1ccc(O)c(O)c1)C(=O)O`: the Potency entry is “inactive”.

Turning to `C=C(C)C(=O)OCC(C)O` (stereo not given), the Potency entry is “inactive”.

For `CCCCCCc1ccc(O)cc1O`, the “activation” value is -10.2% [at 35.3 µM] (inactive).

In the case of `CCCCC1(COC(=O)CCC(=O)O)C(=O)N(c2ccccc2)N(c2ccccc2)C1=O`, the Potency entry is “inactive”.
